Reference: ChEMBL document CHEMBL4296183, “CO-ADD screening of NIH NCI Natural Product Set III” (2020)
For some assays here: Potency and affinity values are given separately.

Columns and labels:
Staphylococcus aureus = assay: Antibacterial activity against Staphylococcus aureus MRSA ATCC 43300 (CO-ADD:GP_020); MIC in CAMBH media using NBS plates, by Resazurin F(560/590); format: functional; conditions: Concentration 20 uM, ASSAY_TEST Inhibition of Bacterial Growth, detection method Resazurin, Fluorescence (ex560/em590), MEDIA CAMHB, plate type 384well, CORNING #3640, time 18 hr
Acinetobacter baumannii = assay: Antibacterial activity against Acinetobacter baumannii ATCC 19606 (CO-ADD:GN_034); MIC in CAMBH media using NBS plates, by Resazurin F(560/590); format: functional; conditions: Concentration 20 uM, ASSAY_TEST Inhibition of Bacterial Growth, detection method Resazurin, Fluorescence (ex560/em590), MEDIA CAMHB, plate type 384well, CORNING #3640, time 18 hr
Escherichia coli = assay: Antibacterial activity against Escherichia coli ATCC 25922 (CO-ADD:GN_001); MIC in CAMBH media using NBS plates, by Resazurin F(560/590); format: functional; conditions: Concentration 20 uM, ASSAY_TEST Inhibition of Bacterial Growth, detection method Resazurin, Fluorescence (ex560/em590), MEDIA CAMHB, plate type 384well, CORNING #3640, time 18 hr
Klebsiella pneumoniae = conditions: Concentration 20 uM; ASSAY_TEST Inhibition of Bacterial Growth; detection method Absorption (OD600); MEDIA CAMHB; plate type 384well; NBS; CORNING #3640; time 18 hr
Candida albicans = conditions: 20 µM
Cryptococcus neoformans = conditions: Concentration 20 uM; ASSAY_TEST Inhibition of Fungal Growth; detection method Resazurin; Absorption (OD600-OD570); plate type 384well; NBS; CORNING #3640

Compound	Inhibition (Staphylococcus aureus) [%]	Inhibition (Acinetobacter baumannii) [%]	Inhibition (Escherichia coli) [%]	Inhibition (Klebsiella pneumoniae) [%]	Inhibition (Candida albicans) [%]	Inhibition (Cryptococcus neoformans) [%]
CC(=O)CCCCn1c(=O)c2c(ncn2C)n(C)c1=O [PENTOXIFYLLINE]	0.21	0.79	9.18	-2.03	4.24	-13.02
COC(=O)C1C(O)CCC2CN3CCc4c([nH]c5ccccc45)C3CC21 (centres undefined)	7.76	-5.08	5.27	13.74	1.54	-9.85
COc1c2occc2cc2ccc(=O)oc12 [METHOXSALEN]	3.08	-6.09	2.12	4.76	-3.39	-9.6
O=c1oc2c(O)c(O)cc3c(=O)oc4c(O)c(O)cc1c4c23 [ELLAGIC ACID]	-17.94	-6.11	7.74	25.12	8.04	-7.36
COc1cc2c3c(c4ccc(OC)c(OC)c4c2cc1OC)CN1CCC[C@@H]1C3 [TYLOCREBRINE]	23.41	-4.59	1.54	13.12	-1.43	-6.05
CC1(C)C(=O)N2c3ccccc3C3(CC(N4C(=O)c5ccccc5C4=O)C(=O)O3)C2N1C(=O)OCc1ccccc1 (centres undefined)	-7.98	-16.59	1.59	-2.04	1.22	-12.3
COc1cc2c(c(OC)c1OC)-c1ccc(OC)c(=O)cc1[C@@H](NC(C)=O)CC2 [COLCHICINE]	-2.4	-6.56	3.55	3.13	-0.28	-9.86
COC(=O)[C@]1(C)CCC[C@]2(C)C3=CC(=O)[C@@]4(C(C)C)O[C@H]4[C@]3(O)CC[C@@H]12	16.23	-9.2	10.18	-2.04	3.2	-11.73
O=c1oc2cc(O)ccc2c2oc3cc(O)ccc3c12 [COUMESTROL]	0.36	-8.94	2.17	-3.39	2.68	17.46
CC1=C2[C@H]3OC(=O)[C@@H](C)[C@@H]3CC[C@@]2(C)C=C/C1=N\O	19.54	-5.16	3.05	6.63	-0.24	-9.56
CC(C)=CC(=O)OC1C2C(C)C(=O)OC2C(O)C(C)C2C=CC(=O)C21C (centres undefined)	8.65	-2.16	-1.23	13.7	0.18	-5.72
CCC1NC(=O)C(NC(=O)c2ncccc2O)C(C)OC(=O)C(c2ccccc2)NC(=O)C2CC(=O)CCN2C(=O)C(Cc2ccccc2)N(C)C(=O)C2CCCN2C1=O (centres undefined)	3.19	-3.49	1.18	4.35	-3.25	-7.49
COC1/C=C\C=C(/C)C(=O)NC2=CC(=O)C(N)=C(CC(C)CC(OC)C(O)C(C)/C=C(\C)C1OC(N)=O)C2=O (centres undefined)	2.59	-32.33	-4.57	4.53	-0.48	-11.91
CC1(C)CC23C4COC(=O)C2CCC1C3CC4=O (centres undefined)	5.56	-5.6	-0.76	-5.19	0.59	-8.62
Cc1cc2nc3[nH]c(=O)[nH]c(=O)c3nc2cc1C [LUMICHROME]	0.69	-0.84	3.58	12.48	0.84	-5.45
CCCCCCCCCCCCCCCC(=O)O[C@@H]1[C@@H](C)[C@@]2(O)[C@@H](C=C(CO)C[C@]3(O)C(=O)C(C)=C[C@@H]23)[C@H]2[C@]1(OC(C)=O)[C@]2(C)CO	18.67	-9.19	2.92	11.05	-4.72	-11.83
COc1c2c(cc3c1[C@@H]1Oc4c(ccc(O)c4CC=C(C)C)[C@@H]1CO3)OC(C)(C)C=C2	-1.33	-12.04	1.21	-0.46	5.57	-11.6
CC(=O)C1CCCC(=O)/C=C/C(=O)O1 (centres undefined)	-2.82	-9.57	-0.06	-0.08	6.81	-5.33
CCCCCC[C@H]([C@H](C)O)n1cnc2c(N)ncnc21.Cl	18.32	-17.98	7.31	-3.55	-0.37	-9.44
CC(C)=CCc1c2c(c3occ(-c4ccc(O)c(O)c4)c(=O)c3c1O)C=CC(C)(C)O2 [POMIFERIN]	6.8	23.27	0.91	26.31	-6.81	-8.85
CC1(C)CCCC2(C)C3=C(CCC12)C(=O)OC3 (centres undefined)	10.53	-0.35	1.76	7.04	0.95	-15.17
CC(C)CC1NC(=O)C(C(C)C)NC(=O)CC(C)COC(=O)C(CC(C)C)N(C)C(=O)C(C(C)C)NC(=O)C(C(C)C)OC1=O (centres undefined)	-2.11	3.02	6.85	6.52	-1.26	-9.65
CC(=O)Oc1ccc2ccc(=O)oc2c1OC(C)=O	18.68	-10.5	2.34	9	-1.13	-4.56
CC[C@]1(O)C[C@H]2CN(CCc3c([nH]c4ccccc34)[C@@](C(=O)OC)(c3cc4c(cc3OC)N(C=O)[C@H]3[C@@](O)(C(=O)OC)[C@H](OC(C)=O)[C@]5(CC)C=CCN6CC[C@]43[C@@H]65)C2)C1.O=S(=O)(O)O [VINCRISTINE SULFATE]	-14.43	-6.71	2.79	1.69	-0.39	-1.83
CC1CC(O)C2C3(C)CCCC2(COC3=O)C12CCC1(CCOC1=O)O2 (centres undefined)	0.12	-5.16	2.41	8.95	-0.89	-8.53

Compound	Inhibition (Staphylococcus aureus) [%]	Inhibition (Acinetobacter baumannii) [%]	Inhibition (Escherichia coli) [%]	Inhibition (Klebsiella pneumoniae) [%]	Inhibition (Candida albicans) [%]	Inhibition (Cryptococcus neoformans) [%]
COC(=O)C1C2CC3c4[nH]c5cc(OC)ccc5c4CCN3CC2CC(OC(=O)CCc2cc(OC)c(OC)c(OC)c2)C1OC (centres undefined)	8.41	-10.91	1.29	-7.51	-0.42	-8.83
COc1ccc(C2CC(=O)c3c(O)cc(OC4OC(CO)C(O)C(O)C4OC4OC(C)C(O)C(O)C4O)cc3O2)cc1O (centres undefined)	15.96	-4.03	5.81	1.79	-1.53	-13
COC(=O)NC1C(C)OC(OC2C/C=C(/C)C3C=CC4C(OC5CC(OC6CCC(OC7CC(O)C(OC8CCC(O)C(C)O8)C(C)O7)C(C)O6)C(OC(C)=O)C(C)O5)C(C)CC(C)C4C3(C)/C(O)=C3/C(=O)OC4(CC(C=O)=CC(O)C4/C=C\2C)C3=O)CC1(C)[N+](=O)[O-] (centres undefined)	-21.61	-13.61	6.38	4.04	4.81	-14.96
COc1c(O)cc2oc3cc(O)c(CC=C(C)C)c(O)c3c(=O)c2c1CC=C(C)C [MANGOSTIN]	-10.76	-19.44	-3.06	-4.57	-6.96	-8.44
COC(=O)[C@@H]1[C@H]2C[C@@H]3c4[nH]c5ccccc5c4CCN3C[C@@H]2CC[C@@H]1O	20.93	-4.53	11.73	-5.72	-3.73	-8.25
CCCCCCCCCCCCCCCCCCOCC(O)CO (centres undefined) [BATILOL]	16.14	-8.86	0.06	2.79	-1.81	0.87
C[C@@H]1C(=O)C[C@H]2C(C)(C)CCC[C@]2(C)[C@@]1(O)CCc1ccoc1	-11.22	-8.38	1.88	-12.83	5.12	-4.02
O=C(O)CCCCCCC[C@@H](O)[C@@H](O)CCCCCCO	20.06	-9.87	9.65	0.28	1.24	-6.7
CC(=O)O.COc1ccc2c(=O)oc3c(OC)cc(CCN(C)C)c4c(=O)oc1c2c34	18.21	-7.25	6.5	15.37	-2.47	-6.47
CCC1OC(=O)C(C)C(OC2CC(C)(O)C(O)C(C)O2)C(C)C(O)C(C)(O)CC(C)C(=O)C(C)C(O)C1C (centres undefined)	-9.59	-2.14	7.74	3.36	1.65	-12.63
CN1CCc2cc3c(cc2C(=O)Cc2ccc4c(c2C1)OCO4)OCO3.Cl [PROTOPINE HYDROCHLORIDE]	14.82	-4.7	3	4.34	-1.7	-6.39
C/C=C/c1cc2c(c(=O)o1)C(=O)[C@@H](O)[C@H](C)O2	-0.66	-9.6	14.21	-6.98	1.1	-12.06
COc1cc(C)c2c(c1C=O)Oc1c(c(C)c(O)c3c1C(O)OC3=O)OC2=O (centres undefined) [STICTIC ACID]	1.81	-4.46	10.36	-0.81	-4.28	-12.08
COc1c2occc2c(OC)c2c(=O)cc(C)oc12 [KHELLIN]	20.27	-0.82	5.11	15.74	-0.57	-6.58
COc1cc([C@@H]2c3cc4c(cc3[C@@H](OC3OC5CO[C@@H](c6cccs6)OC5C(O)C3O)[C@H]3COC(=O)[C@H]23)OCO4)cc(OC)c1O (some centres undefined)	7.05	-1.54	1.68	-0.01	0.54	-9.1
COc1ccc2c(c1)O[C@H]1c3ccc(O)cc3OC[C@@H]21	7.33	-10.59	8.35	-2.42	12.9	-18.12
COc1cc(/C=C/C(=O)CC(=O)/C=C/c2ccc(O)c(OC)c2)ccc1O [CURCUMIN]	13.57	-16.03	0.88	14.8	-4.9	-10.45
C=C1C(=O)O[C@@H]2[C@H]3O[C@]3(C)CC/C=C(\C)CC[C@@H]12	-12.66	3.45	5.09	3.51	–	-8.82
C=C1C(=O)OC2CC3(C)CCCC(C)C3=CC12 (centres undefined)	9.16	-5.59	-1.07	10.15	0.7	-3.97
C=C1C(=O)OC2CC(C)C3(O)CCC(=O)C3(C)CC12 (centres undefined)	18.37	-10.29	9.08	2.56	2.8	-16.95
C=C1C(=O)OC2CC1C(O)C/C(C)=C/CC/C(C)=C/C(O)CC2C (centres undefined)	8.79	-8.51	8	4.77	2.83	-14.61
O=C1c2cc(O)c(O)cc2O[C@H](c2ccc(O)c(O)c2)[C@H]1O	16.46	-11.64	7.15	6.5	-0.56	-13.12
CCCCCc1cc(O)cc2c1Oc1cc(O)cc(C(=O)CCCC)c1C(=O)O2	23.6	-18.85	9.72	-6.31	2.52	-14.32
COc1ccc2c(c1OC)C(=O)O[C@@H]2[C@H]1c2c(cc3c(c2OC)OCO3)CCN1C [NOSCAPINE]	1.91	-5.12	1.19	-0.26	-0.41	-6.69
CC(C)c1ccc2c(c1)CC[C@H]1[C@](C)(C(=O)O)CCC[C@]21C [DEHYDROABIETIC ACID]	11.51	-10.79	7.61	-3.77	14	-14.06
